Data from the supplement of paper PMC11417369.
± gives the standard deviation of the averaged measurements. Whole data set: some 25,000 sequences, median “ln(normalized median fluorescence intensity)” near 8.6, cut for the highest 2% near 10. What follows is part of a selection rich in the highest values, with near analogues and random picks from the rest.

Each sequence was assayed on PfAP2-EXP AP2 domain (GST-tagged) (assay: gcPBM binding intensity (ln(normalized median fluorescence intensity)); higher = stronger DNA binding).
In short: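 After 1 h on an Agilent 4 × 180k array of primer-extended double-stranded 36-bp intergenic genomic probes and negative controls, bound GST-tagged P. falciparum DNA-binding domains were detected with Alexa488 anti-GST antibody and scanned at 488 nm. The domains had been expressed in E. coli, and binding took place in 1× PBS with 1% milk, 0.2 mg/ml BSA, 0.5% salmon testes DNA and 0.03% Triton X-100. Binding intensity is the highest Masliner-normalised natural-log median intensity across replicate spots of either probe orientation.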

Sequence	gcPBM binding intensity (ln)
AAAACACAAAAAAAATGTACACATATATATATATAT [XGTACX_site8509]	10 ± 0.38
AGTGTATATAGAAACATACACACATATTAATTTTAC [CACACA_site3127]	8.3 ± 0.28
AAAAAAAAAATTAAAACATGCATAAATAAATATATT [TGCATGCA_site866]	8.73 ± 0.37
AAAATTAATTATTACAAAAATGAAAAGACATATTTT [GTGCAC_negctrl_site735]	8.23 ± 0.38
TAAATAAGTATTACTAGTACACACAAGTTGTTAATC [XGTACX_site7074]	8.57 ± 0.28
AAATTAATAAGTCACACACACATATATAATATATAT [CACACA_site799]	8.54 ± 0.36
AAAATATAATATAATGCACACATAAAAAAAAAAAAA [CACACA_site7989]	8.52 ± 0.49
ATAATACGAATTTGTAGTACATTTATAATAACATGA [XGTACX_site2614]	8.37 ± 0.17
ATTTATTTATTTATATGTACATATATATATATATAT [XGTACX_site339]	10.1 ± 0.3
ATTTTTGTTATTACATGTACCCATAATTATTATTAA [XGTACX_site3558]	9.22 ± 0.44
ATAAATATCATATATATACACACGTAATACATAATA [CACACA_site4001]	8.4 ± 0.44
TTTTTTTTGTGTATTTGTACATAATATATATATATA [XGTACX_site7092]	9.68 ± 0.19
ATATATATCTTTTGTGTGCACATATATATAATATAT	8.97 ± 0.24
AAAAATAAAAAAATGACACACATATATATATATATA [CACACA_site2307]	10 ± 0.53
TTTTGATATAAAAAAAGTACATTAATAATATTAATT [XGTACX_site4248]	8.29 ± 0.37
TAAATAATAATAAAATGTACATTATATATGTATATG [XGTACX_site8672]	8.44 ± 0.36
TATATATATAAATACACACACATATATATATATATA [CACACA_site4867]	10.2 ± 0.25
ATTCATATATTTATTGCATGCAAAGTAAAATAAATA [TGCATGCA_site307]	10.23 ± 0.099
CTTTAAGTTATATGAAGTACAATTTAAAAAAATGAA [XGTACX_site358]	8.41 ± 0.38
ATATTTTATATAATAGTGCAAATAATATTAAATAAT	8.66 ± 0.21
ATAATAATATTTCTATGTACTTATTTTATGTATTAG [XGTACX_site1747]	8.51 ± 0.4
ATAAGTAATATAATATGTACATATATATATATATAT [XGTACX_site3818]	10.2 ± 0.37
CATGATATATAAATATGTACATATATATATATATAT [XGTACX_site1760]	10.2 ± 0.23

Sequence	gcPBM binding intensity (ln)
AATCATTAAAGCATAATGTTTATGATCAATATGAAA [CACACA_negctrl_site887]	8.27 ± 0.33
TTTAATTAAAATATATGTACATATATATATATATAT [XGTACX_site4517]	10.4
ACAAAAAAATAAAATATATATATATATATAATATAT [CACACA_negctrl_site805]	8.58 ± 0.16
AATTTTAATTATATCACACATAATATATACCAAAAA [CACACA_site6011]	8.51 ± 0.38
TTTTAAATATGCCATACACACTACTATATAATAAAT [CACACA_site5119]	8.58 ± 0.34
GAACGCCATTCACATAAAGGGATACATAAATAAATA [XGTACX_negctrl_site330]	8.4 ± 0.42
CACACCCACAAAAACACACACAAAGGTGTTCTTATA [CACACA_site1293]	9.43 ± 0.64
TAATATTGACTATATACACACATATAAATATAAATA [CACACA_site6414]	8.4 ± 0.33
ATGGTCTGTTAAAGATGTACTTTTTAAAAATAAACG [XGTACX_site2583]	8.48 ± 0.25
ATAAAAAAAAAAAAAAGTACACATATAAAAGTATTG [XGTACX_site8265]	8.42 ± 0.41
TTTTTATTTATATATATATATATATATTATATATAA [CACACA_negctrl_site1654]	8.34 ± 0.36
AACATATTTTTAAATACACACACATAAAAAAAAAAA [CACACA_site8279]	8.59 ± 0.5
CAACATTTGAAACACACACACATACAAACAAACAAA [CACACA_site3306]	8.89 ± 0.47
TATTATATTCTGCTTACACACATATATATATATATA [CACACA_site3060]	10.3 ± 0.38
TTTCTTCATTTTTTCACACATAAGAAAATATAATCA [CACACA_site4275]	8.46 ± 0.46
TTGTTAATGGTACGAACACACATATAAAGATGCATA [CACACA_site2044]	8.64 ± 0.54
CATATATATTTTATATGTACATATATATTTTATATA [XGTACX_site8665]	8.45 ± 0.25
TATATACATGCATATACACACATATATTTATTTATA [CACACA_site6327]	8.7 ± 0.33
TTATTTTCCCTTTGTGCATGCAGTTTACTTTTTGTG [TGCATGCA_site993]	10.4 ± 0.64
TTATTTTTCAATGAAAAGGATTATATATATATATAT [CACACA_negctrl_site757]	10.2 ± 0.13
AAAAAAAAAAAAAAAAGGGGGGGAGGGATTGAAAAA [CACACA_negctrl_site193]	10.22 ± 0.042
AACAATTATTGTAATGCATGCACTGAATATAGAAAG [TGCATGCA_site889]	10.3 ± 0.24
